These results are taken from publication PMC5540273 (PLoS ONE, 2017).
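Further: KINOMEscan kinase panel screen.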

One assay deals with EPHA2. The settings on record: concentration: 1 μM, replicates: in singlicate; n = 1.
As to `O=C(O)C(F)(F)F.O=c1[nH]ccc2nc(N[C@@H]3CCNC3)nc(Nc3cc(Cl)cc(Cl)c3)c12` [GSK2188764], the “%Inh” value was 0%.

With `Nc1ncnc2scc(-c3ccc(NC(=O)Cc4cc(F)ccc4F)cc3)c12.O=C(O)C(F)(F)F` [SB-731254-M], the “%Inh” value was determined as 100%.

For the compound `Cc1ccc(NC(=O)c2ccnc(N3CCCCC3)c2)cc1-c1ccc(C(=O)NCC2CC2)cc1` [GW775610], the “%Inh” value amounted to 5%.

Consider `Fc1cc(Cl)ccc1Nc1ccnc2cc(-c3ccc(CN4CCOCC4)o3)ccc12` [GW560109], for which the “%Inh” value was 34%.

In the case of `CS(=O)(=O)c1cccc(CNc2nc(Nc3ccc4c(c3)CCC(=O)N4)ncc2C(F)(F)F)c1`, the “%Inh” value is on record as 0%.

Take `Cc1cc(-c2c(-c3ccc(F)cc3)ncn2CCCN2CCOCC2)nc(N)n1` [SB-222517]: the “%Inh” value stood at 0%.

On to `CN1CCN(Cc2ccc(NC(=O)Nc3ccc(N(C)c4ccnc(Nc5ccc(CS(C)(=O)=O)cc5)n4)cc3)cc2)CC1.Cl` [GW827654], for which the “%Inh” value was 29%.

With `COc1cccc(C2=C(Nc3cccc(O)c3)C(=O)NC2=O)c1` [SB-390771], the “%Inh” value is listed as 29%.

As for `O=C(Nc1n[nH]c2nc(-c3cccc(O)c3)ccc12)C1CC1` [SB-711805], the “%Inh” value was 0%.

As for `CN(c1ccc(NC(=O)Nc2cccc(Cl)c2)cc1)c1ccnc(N)n1.Cl` [GW830707], the “%Inh” value is listed as 18%.

Regarding `CC(=O)Nc1cn2nc(Oc3cccc(NC(=O)c4cccc(C(F)(F)F)c4)c3)ccc2n1`, the “%Inh” value turned out to be 99.2%.

Turning to `COc1ccc(C)c(Nc2ccnc(Nc3ccc(-c4cnc[nH]4)cc3)n2)c1.Cl` [GW784041], the “%Inh” value came out at 45%.

In the case of `Cl.Cl.NC(CNC(=O)c1cc(Br)c(-c2ccnc3[nH]ccc23)s1)c1ccccc1` (centres unmarked) [GSK1322949], the “%Inh” value was found to be 1%.

The subject of a further assay is EPHA3. The settings on record: concentration: 1 μM, replicates: in singlicate; n = 1.
For the compound `Nc1ncc(-c2ccc3nccc(-c4ccncc4)c3c2)cc1S(=O)(=O)N1CCCCC1` [GSK1693850], the “%Inh” value was found to be 22%.

Turning to `COc1cccc(CC(=O)N2CCc3cc(-c4cn(C)c5ncnc(N)c45)ccc32)c1` [GSK2608899], the “%Inh” value stood at 19%.

As to `CC(C)NCC(Cc1ccccc1)NC(=O)c1cc(Br)c(-c2ccnc3[nH]ccc23)s1.Cl.Cl` (centres unmarked) [GSK1383281], the “%Inh” value worked out at 8%.

Turning to `Nc1ncc(-c2cn[nH]c2)c2scc(-c3ccc4c(c3)CCN4C(=O)Cc3ccccc3)c12` [GSK2593067], the “%Inh” value is on record as 0%.

As for `Cc1cccc(Nc2nc(NCCN)ncc2C(N)=O)c1` [GSK1292139], the “%Inh” value is given as 64%.

Consider `CC(C)c1nc(-c2cccc(NS(=O)(=O)c3c(F)cccc3F)c2)c(-c2ccnc(Nc3ccc(N4CCOCC4)nc3)n2)s1.Cl` [GSK1723980], for which the “%Inh” value amounted to 18%.

In the case of `Cc1ccc(-c2ccc3occ(-c4ccc(S(C)=O)cc4)c3c2)nn1` (centres unmarked), the “%Inh” value is recorded as 6%.

Regarding `COc1ccc(C2=C(Nc3cccc(O)c3)C(=O)NC2=O)cc1` [SB-390766], the “%Inh” value came to 0%.

For `COc1ccc(NC(=O)c2ccoc2)cc1-c1ccc(C(=O)NCC2CC2)cc1` [GW810437], the “%Inh” value is recorded as 15%.

With `Cc1nn2c(=O)cc(N3CCO[C@H](C)C3)nc2n1Cc1cccc(Cl)c1Cl` [GSK2373693], the “%Inh” value was 0%.

As for `Cl.O=C(Nc1ccc(Oc2ccc3[nH]c(NC(=O)c4ccco4)nc3c2)cc1)Nc1cc(C(F)(F)F)ccc1F` [GW683134], the “%Inh” value turned out to be 20%.

On to `O=C(O)C(F)(F)F.O=c1[nH]ccc2nc(N[C@@H]3CCNC3)nc(Nc3ccc4c(c3)S(=O)(=O)CC4)c12` [GSK2181306], for which the “%Inh” value is 93.9%.

In the case of `O=C(Nc1n[nH]c2cc(-c3cccs3)ccc12)C1CC1` [SB-731284], the “%Inh” value was 13%.

In the case of `CNc1nccc(-c2ccc3c(N)n[nH]c3c2)n1` [GSK2206003], the “%Inh” value was found to be 12%.

Regarding `COc1cccc(NC(=O)NCCNc2ccnc(Nc3ccc(F)cc3)n2)c1` [GSK1379879], the “%Inh” value was found to be 0%.

For `CN(c1ccc2c(c1)nc(NCc1ccccc1)n2C)c1ccnc(Nc2ccc(CS(C)(=O)=O)cc2)n1.Cl` [GW811603], the “%Inh” value stood at 27%.

Regarding `Cc1ccc(O)cc1Nc1ccnc2cc(-c3ccc(CN4CCCCC4)o3)ccc12` [GW557777], the “%Inh” value was found to be 94.9%.

Turning to `Cc1cccc(Nc2nc(N[C@H]3CCCC[C@H]3N)ncc2C(N)=O)c1.Cl` [GSK986310], the “%Inh” value is on record as 58%.

As for `c1ccc(Oc2ccc(Nc3ccnc4cc(-c5ccc(CN6CCCCC6)o5)ccc34)cc2)nc1` [GW567143], the “%Inh” value stood at 6%.

Turning to `CC(C)c1nc(-c2ccc(F)c(NS(=O)(=O)c3c(F)cccc3F)c2)c(-c2ccnc(Nc3ccc(N4CCOCC4)nc3)n2)s1` [GSK1804250], the “%Inh” value was 31%.

As to `CCNc1nccc(-c2c(-c3ccc(F)cc3)ncn2C2CCN(C)CC2)n1`, the “%Inh” value is 0%.

Regarding `Fc1cc(Cl)ccc1Nc1ccnc2cc(-c3ccc(CN4CCSCC4)o3)ccc12` [GW560106], the “%Inh” value came to 19%.

For `NCCC(NC(=O)c1cc(Br)c(-c2ccnc3[nH]ccc23)s1)c1ccccc1.O=C(O)C(F)(F)F.O=C(O)C(F)(F)F` (centres unmarked) [GSK1307810], the “%Inh” value came out at 35%.

As for `Cc1ccc(NC(=O)c2ccc(Cl)c(Cl)c2)cc1-c1ccc(C(=O)Nc2ccncc2)cc1` [GSK1398460], the “%Inh” value is recorded as 1%.

As to `O=C(O)C(F)(F)F.O=c1[nH]ccc2nc(N[C@@H]3CCNC3)nc(Nc3cc(Cl)cc(Cl)c3)c12` [GSK2188764], the “%Inh” value turned out to be 72%.

On to `Nc1ncnc2scc(-c3ccc(NC(=O)Cc4cc(F)ccc4F)cc3)c12.O=C(O)C(F)(F)F` [SB-731254-M], for which the “%Inh” value stood at 21%.

Regarding `Cc1ccc(NC(=O)c2ccnc(N3CCCCC3)c2)cc1-c1ccc(C(=O)NCC2CC2)cc1` [GW775610], the “%Inh” value is 6%.

With `Fc1cc(Cl)ccc1Nc1ccnc2cc(-c3ccc(CN4CCOCC4)o3)ccc12` [GW560109], the “%Inh” value is 32%.

On to `CS(=O)(=O)c1cccc(CNc2nc(Nc3ccc4c(c3)CCC(=O)N4)ncc2C(F)(F)F)c1`, for which the “%Inh” value is reported as 0%.

For the compound `Cc1cc(-c2c(-c3ccc(F)cc3)ncn2CCCN2CCOCC2)nc(N)n1` [SB-222517], the “%Inh” value is reported as 0%.

Turning to `CN1CCN(Cc2ccc(NC(=O)Nc3ccc(N(C)c4ccnc(Nc5ccc(CS(C)(=O)=O)cc5)n4)cc3)cc2)CC1.Cl` [GW827654], the “%Inh” value stood at 49%.

`COc1cccc(C2=C(Nc3cccc(O)c3)C(=O)NC2=O)c1` [SB-390771]: the “%Inh” value amounted to 0%.

As to `O=C(Nc1n[nH]c2nc(-c3cccc(O)c3)ccc12)C1CC1` [SB-711805], the “%Inh” value came to 19%.

Regarding `CN(c1ccc(NC(=O)Nc2cccc(Cl)c2)cc1)c1ccnc(N)n1.Cl` [GW830707], the “%Inh” value was 15%.

Turning to `CC(=O)Nc1cn2nc(Oc3cccc(NC(=O)c4cccc(C(F)(F)F)c4)c3)ccc2n1`, the “%Inh” value came out at 65%.

For `COc1ccc(C)c(Nc2ccnc(Nc3ccc(-c4cnc[nH]4)cc3)n2)c1.Cl` [GW784041], the “%Inh” value turned out to be 3%.

Consider `Cl.Cl.NC(CNC(=O)c1cc(Br)c(-c2ccnc3[nH]ccc23)s1)c1ccccc1` (centres unmarked) [GSK1322949], for which the “%Inh” value is given as 26%.
